We go through 22 molecules from PubChem BioAssay (EPA / NIEHS).

Records with an inconclusive call do not appear. The source made the active and inactive calls. Rule for the calls, unless noted: active = hit-call score of the fitted dose curve at least 0.9, where 1 is the maximum; inconclusive = response in the unintended direction; inactive = score below 0.9.

Test [1] in a line: UKN5_HCS_SBAD2_cell_viability: Viability Assessment in the University of Konstanz (UKN) Leist Lab Neurite Outgrowth Assay in human iPSC-derived immature Dorsal Root Ganglia Neurons (UKN5) (AID 2284056; active = hit-call score of the fitted dose curve at least 0.9, where 1 is the maximum; inactive = score below 0.9). The procedure, abridged:
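iPSC-derived immature peripheral neurons (SBAD2) seeded on Matrigel with CHIR99021, SU5402 and DAPT, dosed 1 h later for 24 h. Viability from Hoechst H-33342 and calcein-AM live staining, high-content imaging; bidirectional fit versus DMSO.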

A short description of test [2]: UKN5_HCS_SBAD2_neurite_outgrowth: University of Konstanz (UKN) Leist Lab Neurite Outgrowth Assay in human iPSC-derived immature Dorsal Root Ganglia Neurons (UKN5) (AID 2284070; active = hit-call score of the fitted dose curve at least 0.9, where 1 is the maximum; inactive = score below 0.9). The note with it: actives raise or lower the signal. The procedure, abridged: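 Cryopreserved SBAD2 peripheral neurons were seeded at 100.000 cells/cm2 in N2-S/KSR medium containing CHIR99021, SU5402 and DAPT, then exposed to compounds for 24 h. Neurite area from calcein-AM high-content imaging was fitted bidirectionally against DMSO.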

Test [3] can be described thus: UKN4_HCS_LUHMES_neurite_outgrowth: University of Konstanz (UKN) Leist Lab Neurite Outgrowth Assay in human LUHMES cells (UKN4) (AID 2284206; active = hit-call score of the fitted dose curve at least 0.9, where 1 is the maximum; inactive = score below 0.9). The note with it: actives raise or lower the signal. Put shortly:
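Read-out: calcein-AM neurite area by high-content fluorescence imaging, with Hoechst H-33342 viability counterstain, after 24 h chemical exposure of day-2 differentiated LUHMES cells. Activity fitted bidirectionally against DMSO baseline.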

Test [4] is described as follows: UKN4_HCS_LUHMES_cell_viability: Viability Assessment in the University of Konstanz (UKN) Leist Lab Neurite Outgrowth Assay in human LUHMES cells (UKN4) (AID 2284232; active = hit-call score of the fitted dose curve at least 0.9, where 1 is the maximum; inactive = score below 0.9). Put shortly:
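Day-2 differentiated LUHMES, 30000 cells/well, dosed ~30 min–2 h post-seeding; 24 h treatment incl. staining; Hoechst H-33342 + calcein-AM at 23.5 h; HCS imaging; DMSO-normalized, bidirectional fit.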

Test [5] in a line: IUF_NPC1_cytotoxicity_72hr: Cytotoxicity Assessment at 72 hours in the Leibniz Research Institute for Environmental Medicine (IUF) Neural Progenitor Cell Proliferation Assay (NPC1) (AID 2284332).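 Note: rising LDH signal means more cytotoxicity.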 The procedure, abridged: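 LDH in supernatant, resazurin→resorufin fluorescence (RFU), 72 h exposure, no re-dosing. Cells: primary hNPC spheres, one per well, EGF+FGF medium, 37C/5% CO2, pH 7.2-7.6. Fit: positive direction vs baseline and dynamic range.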

Test [6] in a line: IUF_NPC5_oligodendrocyte_differentiation_120hr: Leibniz Research Institute for Environmental Medicine (IUF) 120-hour Oligodendrocyte Differentiation Assay (NPC5) (AID 2284304).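 Note: primary human fetal neural progenitor spheres plated to migrate and differentiate; share of O4-positive cells among Hoechst nuclei found by CNN image analysis.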 Put shortly:
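Human primary NPC neurospheres migrating and differentiating on laminin for 120 h under continuous compound exposure (serial dilution, solvent control). Endpoint: percent O4+ oligodendrocytes among Hoechst nuclei, detected by CNN image analysis, with DMSO as negative control.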

Test [7] can be described thus: IUF_NPC4_neurite_area_120hr: Leibniz Research Institute for Environmental Medicine (IUF) 120-hour Neuronal Morphology Assay for Neurite Area (NPC4) (AID 2284305). Put shortly: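 Neurite area (pixels, nuclei excluded) of TUBB3-positive neurons from hNPC spheres differentiating 5 days under continuous exposure at 37 C, 5% CO2. High-content imaging; loss of signal versus DMSO control across 7 concentrations.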

Test [8] is described as follows: CCTE_Mundy_HCI_hNP1_Pro_ResponderAvgInten: CCTE's Proliferation Assay in human neuroprogenitor cells, Mundy Lab (AID 2284224). The procedure, abridged:
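Proliferation was scored as BrdU labelling intensity in human neural progenitors derived from WA09 embryonic cells, measured 26.25 hours after chemical dosing. Activity was fitted relative to DMSO.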

Test [9] in a line: CCTE_Mundy_HCI_Cortical_NOG_NeuronCount: CCTE's Neurite Outgrowth Assay in rat cortical cells for Neuron Count, Mundy Lab (AID 2284236).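 Note: neurons counted by imaging betaIII-tubulin and Hoechst stained cortical cells; cells exposed to compound for about 48 hours before fixation.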 Put shortly: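 Read-out: neuron number by high-content imaging of betaIII-tubulin (Alexa Fluor-488) and Hoechst-labelled rat primary cortical cells.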
Test [10] can be described thus: CCTE_Mundy_HCI_hNP1_Casp3_7: CCTE's Caspase-Glo 3/7 Assay in human neuroprogenitor cells for Apoptosis, Mundy Lab (AID 2284240; active = hit-call score of the fitted dose curve at least 0.9, where 1 is the maximum; inactive = score below 0.9). The procedure, abridged:
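Apoptosis is scored by activated caspase-3/7 luminescence in WA09-derived neural progenitor cells, measured 26.5 h after chemical dosing. Values represent gain of signal relative to DMSO vehicle.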

A short description of test [11]: CCTE_Mundy_HCI_Cortical_Synap_Neur_Matur_NeuronCount: CCTE's Synaptogenesis and Neurite Maturation Assay in rat cortical cells for Neuron Count, Mundy Lab (AID 2284242).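 Note: neuron number from Hoechst nuclei and MAP2 staining by high-content imaging; hits reduce neuron count versus DMSO baseline.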 Put shortly:
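Rat cortical cultures; AraC DIV 5; chemical dosing + media change DIV 7 to DIV 12 (288.33 h readout). Fix, Hoechst, anti-MAP2/anti-synaptophysin immunostain; HCI neuron count vs DMSO baseline.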

A short description of test [12]: CCTE_Mundy_HCI_Cortical_Synap_Neur_Matur_BPCount: CCTE's Synaptogenesis and Neurite Maturation Assay in rat cortical cells for Branch Point Count, Mundy Lab (AID 2284211; active = hit-call score of the fitted dose curve at least 0.9, where 1 is the maximum; inactive = score below 0.9). The procedure, abridged: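 In this multiplexed morphology assay, cortical cells from rat receive chemicals at DIV 7 and are fixed at DIV 12, then immunostained and imaged; branch points are counted, with DMSO as baseline.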

Test [13] can be described thus: CCTE_Mundy_HCI_Cortical_NOG_NeuriteCount: CCTE's Neurite Outgrowth Assay in rat cortical cells for Neurite Count, Mundy Lab (AID 2284212; active = hit-call score of the fitted dose curve at least 0.9, where 1 is the maximum; inactive = score below 0.9;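 note: cells fixed about two days after chemical exposure began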). The procedure, abridged:
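Rat cortical primary cells; compound added 2 h post-plating, 1/10 dilution of working solution. Anti-betaIII-tubulin/AF488 ICC; ArrayScan neurite count vs DMSO.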

The nature of test [14]: CCTE_Mundy_HCI_Cortical_Synap_Neur_Matur_NeuriteCount: CCTE's Synaptogenesis and Neurite Maturation Assay in rat cortical cells for Neurite Count, Mundy Lab (AID 2284222; active = hit-call score of the fitted dose curve at least 0.9, where 1 is the maximum; inactive = score below 0.9;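 for outcome: exposure from day 7 to day 12 in vitro with readout at day 12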). Put shortly: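 Primary rat cortical cells were plated, treated with AraC at DIV 5, then exposed to chemicals from DIV 7 through DIV 12. After fixation and immunostaining for MAP2 and synaptophysin, imaging quantified neurites, with DMSO as the negative control.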

Test [15] can be described thus: CCTE_Mundy_HCI_hNP1_CellTiter: CCTE's Cell Titer-Glo 2 Assay in human neuroprogenitor cells for Viability, Mundy Lab (AID 2284241).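 For AC50: a hit is a drop in ATP luminescence versus DMSO meaning reduced viability.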 The procedure, abridged: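 Human neural progenitor cells (hNP1, WA09-derived) were plated on poly-L-ornithine/laminin and grown 40 to 44 hours at 37 °C, 5% CO2 before chemical addition. Twenty-four hours later, ATP was measured by CellTiter-Glo luminescence; loss of signal versus DMSO indicates reduced viability.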
A general note: Cellular ATP, detected with luciferase, serves as a proxy for viable cell number.

A short description of test [16]: CCTE_Mundy_HCI_iCellGluta_NOG_NeuriteLength: CCTE's Neurite Outgrowth Assay in iCellGluta cells for Neurite Length, Mundy Lab (AID 2284318). Put shortly: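 Automated high-content imaging of betaIII-tubulin (Alexa Fluor-488) and Hoechst-stained cells gave neurite length, normalized to the DMSO baseline.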
A short description of test [17]: CCTE_Mundy_HCI_iCellGluta_NOG_NeuronCount: CCTE's Neurite Outgrowth Assay in iCellGluta cells for Neuron Count, Mundy Lab (AID 2284340).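 Note: cells fixed about 48 h after compound addition.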 Put shortly: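 Neuron count read by automated high-content imaging of Hoechst 33342 and betaIII-tubulin/Alexa Fluor-488 labelling in human iPSC glutamatergic neurons. Activity fitted relative to DMSO.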
Test [18] in a line: CCTE_Mundy_HCI_iCellGluta_NOG_NeuriteCount: CCTE's Neurite Outgrowth Assay in iCellGluta cells for Neurite Count, Mundy Lab (AID 2284342).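 Note: chemical exposure about 48 hours starting 2 hours after plating.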
A short description of test [19]: CCTE_Harrill_HTTr_CellCount_MCF7: CCTE's Cell Proliferation Assessment for the High-Throughput Transcriptomics (HTTr) Platform, Harrill Lab (AID 2284012).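 Note: count of Hoechst-stained nuclei per well by high-content imaging in MCF-7 cells; cells exposed to compound for six hours; intended direction is loss of nuclei count meaning fewer cells.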 The procedure, abridged:
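Readout: Hoechst nuclear count by high-content imaging. MCF-7, 8-point dilution series, 6 h exposure. Bidirectional fit vs DMSO baseline.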

Usually AC50 stands for the midpoint of the concentration-response curve, whichever way the signal moves.

Turning to `C/C(=C/C=C/[C@@H](C)C(=O)O)[C@H]1CN[C@H](C(=O)O)[C@H]1CC(=O)O`, the call in test [1], in test [2], in test [3], in test [4] and in test [5] was inactive.
Regarding `C[n+]1ccc(-c2ccccc2)cc1`, the molecule was called inactive in [1], in test [2], in test [4], in test [6] and in test [7]. Further, the AC50 in [3] was 2.69 µM (active).
In the case of `O=C(O)CNCP(=O)(O)O`, the molecule was classed as inactive in [8], in [9] and in [10].
In the case of `O.O.O.O.O.[Cd+2].[Cd+2].[Cl-].[Cl-].[Cl-].[Cl-]`, the molecule was classed as inactive in test [8]. Moreover, the AC50 was 76.6 µM (active) in [9], 50 µM (active) in [10] and 1.24 µM (active) in test [11].
As for `[CH3][Sn]([CH3])[CH3]`, the outcome in test [9] was inactive. For the same molecule, the AC50 in test [10] is 5 µM (active); in test [11], 1.67 µM (active).
On to `Cn1nc(C(F)(F)F)c(CS(=O)(=O)C2=NOC(C)(C)C2)c1OC(F)F`, for which the AC50 was 15.1 µM (active) in [12]; 84.9 µM (active) in test [13]; 31.3 µM (active) in test [11]; 50.1 µM (active) in test [7]; 50 µM (active) in [16]. Also, the outcome in test [14], in test [8], in [9], in test [10], in test [15] and in [6] was inactive. Moreover, the call in [5], in test [17] and in test [18] was inactive.
Turning to `Cc1cc(N)ccc1N`, the outcome in test [19] was inactive.
Take `CCOP(=O)(OCC)SCSCC`: the result in test [12], in test [14], in [8], in test [10], in test [6] and in [7] was inactive. Moreover, the molecule was called inactive in test [5] and in [17]. Besides, the AC50 in test [13] was 78.6 µM (active); in test [9], 89 µM (active); in test [16], 49.8 µM (active); in test [18], 49.8 µM (active).
With `CC1(C)[C@@H](C=C(Cl)Cl)[C@@H]1C(=O)O[C@@H](C#N)c1ccc(F)c(Oc2ccccc2)c1`, the result in test [12], in [13], in [14], in test [8], in test [9] and in [10] was inactive. The outcome in test [15], in test [6], in test [16], in [5], in [17] and in [18] was inactive.
Regarding `CCOP(=O)(OCC)OC(Cl)C(Cl)(Cl)Cl` (stereo unspecified), the AC50 is 79.5 µM (active) in test [12] and 9.85 µM (active) in [11]. Besides, the result in [13], in [14], in [8], in test [9], in [10] and in test [7] was inactive. The result in test [16], in test [5], in [17] and in [18] was inactive.
As to `O=C1CCO1`, in test [19], the result was inactive.
Regarding `COP(=O)(OC)SCN1C(=O)c2ccccc2C1=O`, the call in [12], in test [13], in test [14], in [8], in test [9] and in test [10] was inactive. Also, the molecule was called inactive in [6], in [7], in test [5], in [17] and in [18]. Moreover, the AC50 in [16] is 50.5 µM (active).
As for `CC(=O)[O-].CC(=O)[O-].O.O.O.[Pb+2]`, the AC50 in [1] was 17.7 µM (active). The molecule was called inactive in [2], in test [3], in test [4], in test [9] and in test [10].
With `O=[As]O`, the AC50 in [12] was 5 µM (active); in [13], 3.32 µM (active); in [14], 4.43 µM (active); in test [8], 2.79 µM (active); in [9] it was 3.59 µM (active); in test [10], 3.8 µM (active). Moreover, the AC50 in test [15] was 6.1 µM (active); in test [11], 2.74 µM (active). Besides, the call in test [6] and in test [7] was inactive.
On to `CNC(=O)Oc1cccc(C(C)C)c1`, for which the result in test [19] was inactive.
`O=C1N[C@@H]2C(=C[C@H](O)[C@@H](O)[C@H]2O)c2cc3c(c(O)c21)OCO3`: the AC50 was 0.0303 µM (active) in test [1]; 0.0327 µM (active) in [2]; 0.0456 µM (active) in test [3]; 0.256 µM (active) in test [4]; 0.0121 µM (active) in [6]; 0.00933 µM (active) in test [7]. The result in [5] was inactive.
In the case of `CC1(C)C(C=C(Cl)Cl)[C@H]1C(=O)O[C@H](C#N)c1cccc(Oc2ccccc2)c1` (stereo partly specified), the result in test [1], in [2], in test [3], in test [4], in test [7] and in test [5] was inactive. In addition, the AC50 in [6] is 1 µM (active).
With `CC(C)CC(C)c1sccc1NC(=O)c1cn(C)nc1C(F)(F)F` (stereo unspecified), the result in test [1], in test [2], in test [4], in [7] and in test [5] was inactive. Moreover, the AC50 in test [3] is 73.1 µM (active); in test [6], 5.68 µM (active).
Consider `CN1CC=C(c2ccccc2)CC1`, for which the call in test [1], in [2], in [3] and in test [4] was inactive.
`C=CCN1CC[C@]23c4c5ccc(O)c4O[C@H]2C(=O)CC[C@@]3(O)[C@H]1C5`: the molecule was classed as inactive in test [12], in test [13], in [14], in test [9], in [10] and in test [15].
For the molecule `O=[As](O)(O)O`, the AC50 in [1] is 4.31 µM (active); in [2] it was 1.4 µM (active); in [3], 74.5 µM (active); in test [4], 71.4 µM (active).
Take `Clc1cc(Cl)c(-c2cc(Cl)c(Cl)c(Cl)c2Cl)cc1Cl`: the outcome in test [1] and in test [2] was inactive. The values for the AC50 in [3] and in [4] were 14.2 µM (active) and 19.1 µM (active), respectively.
